Sm TGR block: inhibitors of Schistosoma mansoni thioredoxin glutathione reductase; AID 485364; Q962Y6; Potency, µM (series often up to 114 µM), most hits filed as inhibitors; purified TGR, DTNB reduction, TNB absorbance 405 nm; hit rate 3% among 360,000; note: nearly all actives have a fitted effect of over 60% in size
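First, TGR (20 nM dispensed) and NADPH were mixed with compound. Second, a 15 min room-temperature incubation followed. Third, further NADPH and then DTNB were added to start the reaction. Finally, TNB absorbance was monitored kinetically.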
SARS PLpro yeast: SARS-CoV PLP inhibition in yeast; hit rate 0.19% among 330,000; AID 485353; Potency, µM (series often up to 32.9 µM), most hits filed as activators; S. cerevisiae expressing SARS-CoV PLpro, growth rescue; calls by dose curve; note: nearly all actives have a fitted effect of over 55% in size
HCMV antiviral: blocks human cytomegalovirus replication; hit rate 4.5% among 410,000; activity change, negative = inhibition, % at 57.5 µM; AID 1259415; HFF cells, HCMV-luciferase reporter, 72 h; active compounds read low; in the data active = activity change below about -60%; inconclusive = no clear call, values can overlap the other calls; inactive = above about -39%
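Compounds were evaluated in HFFs infected with an HCMV luciferase reporter virus (MOI 1 PFU/cell). Luciferase in lysates collected 72 h post infection served as the replication measure.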
Pf growth 48h: P. falciparum growth inhibition at 48 hours (one generation) | Potency, µM (doses to about 28.7 µM), actives largely listed as inhibitors | P. falciparum luciferase growth in erythrocytes, 48 h | hit rate 5.9% among 310,000
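Cell-based growth assay: transgenic P. falciparum expressing firefly luciferase, cultured in red cells within RPMI 1640 containing 0.5% w/v Albumax, 24 mM bicarbonate and gentamycin. A drop in luciferase activity indicates inhibition.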
Pf growth 96h: inhibits malaria parasite growth, 96 h | P. falciparum luciferase reporter growth, 96 h | Potency, µM (top dose mostly 28.7 µM), actives largely listed as inhibitors | hit rate 6.9% among 320,000 | AID 504834
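Luminescence readout: decreased luciferase signal marks inhibited growth of reporter-expressing P. falciparum in infected red cells (2% hematocrit, 0.05% parasitemia final), exposed to compound two generations (96 h, 37 C, 5% CO2).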
HCV inhibitor: HCV inhibition; hit rate 3.4% among 340,000; Potency, µM (highest dose often 41.8 µM), actives largely listed as inhibitors; Huh7.5.1 HCVcc-Cre infection, luciferase reporter, 44 h
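Infectious HCV cell culture screen: compound-treated cells (1,000/well, pre-plated 4 h) are infected with HCVcc-Cre at roughly 0.5 moi and grown 44 h. Infection is quantified by luciferase signal after 15 min substrate incubation at room temperature.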
Of the large screens only hits and unclear results are named; the others gave an inactive call. In the library only some 15% were active in any assay of this set; here they are far more common. Unless noted, calls come from the whole dose curve; as a rule, active = well fitted curve in the direction sought with a large enough effect; inconclusive = small, poorly fitted or top-dose-only effect, or another doubt; inactive = no such curve, though single readings can be large; an effect the other way counts as inactive or inconclusive.

Cc1ccn2c(=O)c(C(=O)NCCc3ccc(S(N)(=O)=O)cc3)c(O)nc2c1	none (no result: SARS PLpro yeast, Pf growth 48h, Pf growth 96h, HCV inhibitor)
Cn1cccc1C(=O)Nc1nc(-c2ccccn2)cs1	HCMV antiviral -88, Pf growth 48h inconclusive, Pf growth 96h 15µM, HCV inhibitor 14µM
COC(=O)c1ccc(C(=O)OC)c(NC(=O)CN(c2ccccc2)S(=O)(=O)N(C)C)c1	Pf growth 48h inconclusive
CCOc1ccc(CCNC(=O)C2CSC3(C)CCC(=O)N23)cc1OCC (configuration not stated)	Pf growth 48h inconclusive, Pf growth 96h inconclusive
Cc1n[nH]c(=O)n1-c1ccc(OCc2ccccc2)cc1	none
CCN(CC)CCNC(=O)C1(O)c2cc(Br)ccc2NC(=O)N1c1ccccc1 (configuration not stated)	Pf growth 96h 2.62µM
COC(C(=O)C(O)C(C)O)C1Cc2cc3cc(OC4CC(OC5CC(O)C(O)C(C)O5)C(O)C(C)O4)c(C)c(O)c3c(O)c2C(=O)C1OC1CC(OC2CC(OC3CC(O)C(OC)C(C)O3)C(O)C(C)O2)C(O)C(C)O1 (configuration not stated)	HCMV antiviral -98, HCV inhibitor 1µM (no result: Sm TGR block, SARS PLpro yeast, Pf growth 48h, Pf growth 96h)
O=C(/C=C/c1ccc(Cl)cc1)N1CCOCC1	none
COc1ccc(C(=O)NC(=S)Nc2ccc(N3CCCC3)cc2)cc1	HCMV antiviral inconclusive
Cc1ccc(NC(=O)CSc2nnc(CNC(=O)c3ccco3)n2C)cc1C	Pf growth 96h 13.1µM
NC(N)=Nc1ccc2[nH]c3c(c2c1)C[C@@]1(O)[C@H]2Cc4ccc(O)c5c4[C@@]1(CCN2CC1CC1)C3O5 (some centres not stated)	none (no result: Sm TGR block, Pf growth 48h, Pf growth 96h)
Cc1ccc(NC(=O)C2(c3ccccc3)CC2(Cl)Cl)cc1C (configuration not stated)	Pf growth 48h inconclusive, Pf growth 96h inconclusive
COc1ccc(CCN(C)CC(O)COc2c(C)ccc(C)c2C)cc1OC (configuration not stated)	Pf growth 48h 14.7µM, Pf growth 96h inconclusive, HCV inhibitor inconclusive
O=C(CSc1ccccn1)N1CCN(c2cccc(Cl)c2)CC1	SARS PLpro yeast inconclusive, HCMV antiviral -73.4 (no result: Pf growth 96h)
CCN(CC)S(=O)(=O)c1cc(NC(=O)CCNC(=O)c2ccco2)ccc1C	SARS PLpro yeast inconclusive, Pf growth 48h 9.28µM, Pf growth 96h 6.57µM
COc1cc(NC(=O)c2ccco2)c(OC)cc1NC(=O)CCC(=O)Nc1cccc(C)c1C	Pf growth 96h 5.22µM, HCV inhibitor inconclusive
CC(=O)N1CCc2cc(C(=O)CN3CCCN(Cc4ccc(F)cc4)C3)ccc21	Sm TGR block 45µM, Pf growth 96h inconclusive (no result: HCMV antiviral, Pf growth 48h, HCV inhibitor)
CCOc1ccc(Br)cc1S(=O)(=O)NCc1ccc(S(N)(=O)=O)cc1	none
Cc1ccc(C(=O)CCNc2ccc(Br)cc2)o1	Sm TGR block inconclusive (no result: SARS PLpro yeast)
COc1cc(C(=O)NCCC(=O)NC2CCCCC2)cc(OC)c1OC	Pf growth 96h 9.28µM
Cc1ccnn1CC(=O)N/N=C/c1cccs1	none
CCN(CC)C(=O)[C@H]1CC(CC(=O)NCCCOC)C(=O)N2CCc3c([nH]c4ccccc34)[C@]12C (some centres not stated)	none (no result: Sm TGR block, Pf growth 48h, Pf growth 96h)
COc1ccc(N2C(=O)N3[C@H](c4ccc(Br)cc4)[C@@H]4C(=O)N(C(C)(C)C)C(=O)[C@@H]4[C@]3(Cc3ccccc3)C2=O)cc1	Pf growth 96h inconclusive
O=C(c1ccco1)N1CCN(C(=O)c2cc3c(s2)-c2ccccc2OC3)CC1	Sm TGR block 25.1µM, Pf growth 96h inconclusive
CCN=C1S/C(=C\c2ccc(Sc3ccc(Cl)cc3)o2)C(=O)N1CC	Sm TGR block 44.7µM, Pf growth 48h inconclusive
Cc1ncc(CO)c2c1Oc1nc(-c3ccc(F)cc3)nc(SCC(=O)N3CCCCC3)c1C2	none (no result: SARS PLpro yeast, Pf growth 48h, Pf growth 96h, HCV inhibitor)
CCC(C)c1ccc(OCCCCN2CCOCC2)cc1 (configuration not stated)	none (no result: Pf growth 48h)
CCN(C(=O)CN1C(=O)COc2ccc(S(=O)(=O)N3CCCCCC3)cc21)c1cccc(C)c1	HCMV antiviral -63.1, Pf growth 48h 3.29µM, Pf growth 96h inconclusive, HCV inhibitor inconclusive
Nn1c(SCC(=O)Nc2ccc(S(N)(=O)=O)cc2)nnc1-c1ccco1	Pf growth 96h 13µM
COc1cccc(C(=O)NC2C(=O)N3C(C(=O)O)=C(COC(C)=O)CSC23)c1 (configuration not stated)	Sm TGR block 13µM

Screening data as filed in PubChem BioAssay.
